Source: PubChem BioAssay (NCI)
About 83,000 compounds went through this panel and 20% of them were active in at least one assay; those are over-represented in the sample as a whole.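 Percent growth is the endpoint: 0 to 100 indicates growth inhibition (40 means 60% inhibition), 0 means no net growth, and negative values indicate cell death.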 A number with no mark means an inactive call. The source made the active and inactive calls. The calls were made as follows: active = growth percent below 10; inactive = the rest.

Tests used:
Assay in all cases: NCI-60 one-dose screen, 48 h (100 = growth as untreated, 0 = no growth, -100 = all killed)
Settings in all cases: 10 µM unless noted
NCI-H23 lung = tested on: NCI-H23 lung
NCI-H322M lung = tested on: NCI-H322M lung
HOP-62 NSCLC = tested on: HOP-62 NSCLC
NCI-H460 lung = tested on: NCI-H460 lung
HOP-92 NSCLC = tested on: HOP-92 NSCLC
NCI-H522 lung = tested on: NCI-H522 lung
A549/ATCC NSCLC = tested on: A549/ATCC NSCLC
786-0 renal = tested on: 786-0 renal
COLO 205 colon = tested on: COLO 205 colon
DU-145 prostate = tested on: DU-145 prostate
K-562 leukemia = tested on: K-562 leukemia
MALME-3M melanoma = tested on: MALME-3M melanoma
MDA-MB-231 breast = tested on: MDA-MB-231 breast
RXF 393 renal = tested on: RXF 393 renal
SF-268 CNS = tested on: SF-268 CNS
SF-295 CNS = tested on: SF-295 CNS
SF-539 CNS = tested on: SF-539 CNS
UACC-257 melanoma = tested on: UACC-257 melanoma
M14 melanoma = tested on: M14 melanoma
HCT-15 colon = tested on: HCT-15 colon

| SMILES | growth (NCI-H23 lung) [%] | growth (NCI-H322M lung) [%] | growth (HOP-62 NSCLC) [%] | growth (NCI-H460 lung) | growth (HOP-92 NSCLC) [%] | growth (NCI-H522 lung) | growth (A549/ATCC NSCLC) | growth (786-0 renal) [%] | growth (COLO 205 colon) | growth (DU-145 prostate) | growth (K-562 leukemia) | growth (MALME-3M melanoma) | growth (MDA-MB-231 breast) | growth (RXF 393 renal) | growth (SF-268 CNS) | growth (SF-295 CNS) | growth (SF-539 CNS) | growth (UACC-257 melanoma) | growth (M14 melanoma) | growth (HCT-15 colon) [%] |
| --- | --- | --- | --- | --- | --- | --- | --- | --- | --- | --- | --- | --- | --- | --- | --- | --- | --- | --- | --- | --- |
| Nc1n[nH]c2ccc([C@@H]3Nc4ccc5[nH]ncc5c4[C@H]4[C@H]5CCC(C5)[C@H]43)cc12 | 31.4 | 42.7 | 35.7 | 3.93% (active) | 33.7 | -21.4% (active) | 18.5% | 24.1 | 0.265% (active) | 7.74% (active) | 9.58% (active) | 52.2% | 11.8% | 25.6% | 25% | 14% | -15.8% (active) | 69.4% | 8.3% (active) | 16.5 |
| CCCC(=O)CC(C)=O.CCCC(=O)CC(C)=O.[Cu] | 97.3 | 99.5 | 94.3 | 107% | 96.5 | 91% | 79.4% | 104 | 97.4% | 110% | 104% | 89.9% | 120% | 122% |  | 103% | 104% | 74.9% | 100% | 105 |
| CC/C=C\C[C@H](O)C/C=C1/C(=O)C=C[C@@H]1C/C=C\CCCC(=O)OCCS(=O)(=O)c1ccccc1 | 59 | 71.2 | 22.1 | 42% | 110 | -7.61% (active) | 78.1% | 60 | 43.6% | 47.7% | 7.77% (active) | 63.7% | 40.2% |  | 42.6% | 100% | 59.9% | 66.8% | 27.5% | 62 |
| Cc1cc(Nc2ccc(OCc3ccccc3)cc2)nc2cc(O)ccc12 | 55 | 76.2 | 57.7 | 47.2% | 15.8 | 53.2% | 66.6% | 72.2 | 21.9% | 86.4% | 5.02% (active) | 43.6% | 37.7% | 93.7% | 79.8% |  | 97.5% | 43.7% | 40.4% | 16.9 |
| Cc1ccc(OCCCCCCNCCO)c(C)c1 | 19.8 | 11.1 | 10.1 | -20.9% (active) | 12.8 | -8.65% (active) | 5.92% (active) | 11.3 | 1.75% (active) | 21.5% | 6.98% (active) | -0.226% (active) | 18% | -2.46% (active) | 4.83% (active) |  | -14.7% (active) | -8.91% (active) | -0.43% (active) | 22.8 |
| COC(=O)[C@H]1CCCN1C(=O)[C@H]1CCCN1C(=O)[C@H](Cc1c[nH]c2ccccc12)NC(=S)Nc1cc(C(F)(F)F)cc(C(F)(F)F)c1 | 65.2 | 78.4 | 74.5 | 22.1% | 88.8 | 68.6% | 35% | 58.3 | -34.8% (active) | 64.6% | 34.7% | 70.5% | -38.5% (active) | 64.8% | 47.8% |  | 74.3% | 67.9% | 56% | 70.4 |
| O=CCCCC(O)C=O (stereo not given) | 96.3 | 109 | 95 | 101% | 107 | 107% | 105% | 97.5 | 100% | 106% | 103% | 104% | 115% | 102% | 106% |  | 105% | 106% | 105% | 108 |
| CCOC(=O)c1cc2c(n1Cc1cc(OC)c(OC)c(OC)c1)-c1oncc1CCC2 | 21.5 | 50.7 | 39.8 | 5.74% (active) | 129 | 5.14% (active) | 26.7% | 39.5 | -39.9% (active) | 13% | 6.98% (active) | 43.9% | 12.3% | 26.9% | 46.1% |  | -7.45% (active) | 70.7% | 18% | 16.9 |
| COc1cc(-c2c3c(c(Br)n2Cc2ccccc2)-c2nc(N)sc2CC3)cc(OC)c1OC | 98.2 | 77.7 | 88.5 | 94% | 76.4 | 38.4% | 82.9% | 86 | 108% | 108% | 47.7% | 81% | 68.6% | 90.5% | 88.2% |  | 98.1% | 93.6% | 90.3% | 85 |
| CCCCCCc1cc2cc(-c3nc4ccccc4[nH]3)c(=Nc3ccccc3C)oc2cc1O | 50.4 | 62.8 | 58 | 44.8% | 13.3 | 14.3% | 49.9% | 46.8 | -94.3% (active) | 67.4% | 7.87% (active) | -29.3% (active) | 41.6% | 28.5% | 65.5% |  | 75.3% | 4.39% (active) | 9.12% (active) | 31.2 |
| Cn1c2c(c(=O)[nH]c1=O)NC1=C(C(=O)c3ccccc31)C1(C=C(O)c3ccccc31)N2 (stereo not given) | 109 | 113 | 101 | 111% | 75.7 | 99.9% | 102% | 97.7 | 121% | 89% | 112% | 124% | 105% |  | 103% | 135% | 107% | 115% | 96.8% | 96.9 |
| CN(O)c1nc(N(C)O)nc(N2CCOCC2)n1 | 66 | 35.1 | 34.5 | 8.62% (active) | 52.4 | 31.4% | 33% | 21 | 3.87% (active) | 38.8% | 9.56% (active) | 48.5% | 56% |  | 29.3% | -30.2% (active) | 38% | 30% | 16% | 22.5 |
| O=C(NC1CCN(Cc2ccccc2)CC1)c1cc(C(=O)NC2CCN(Cc3ccccc3)CC2)cc(C(=O)NC2CCN(Cc3ccccc3)CC2)c1 | 77.2 | 90.3 | 58.7 | 91.8% | 54.3 | -67.7% (active) | 39.8% | 100 | 108% | 93.4% | 64.6% | 77.9% | 90.3% | 60.1% | 71.4% |  | 90.5% | 81.2% | 83.2% | 78.2 |
| CN1CCN(c2nc(Nc3ccc(O)cc3)nc3ccccc23)CC1 | 74.8 | 68 | 74.5 | 13.9% | 89.6 | 37.5% | 42.5% | 64.2 | 44.1% | 63% | 42% | 61.8% | 66.2% | 77.3% | 52.5% |  | 47.2% | 59.2% | 50.3% | 32.5 |
| COC(=O)/C(=C\c1c(C)[nH]c2ccccc12)S(=O)(=O)c1ccccc1 | 18.6 | 47.5 | 29.8 | -7.04% (active) | 21.5 | 31.9% | 23.7% | 48 | 31.8% | -53.4% (active) | 14.4% | 45.8% | 90% |  | 2.87% (active) | 16.6% | -24.3% (active) | 29.4% | 33.7% | 23.8 |
| Clc1ccc(-c2nnc(COc3ccc(C4=NNC(c5ccco5)C4)cc3)o2)cc1 (stereo not given) | 61.5 | 36.6 | 105 | 82.7% | 76.8 | 86.7% | 45.6% | 89.5 | 105% | 94.8% | 80.7% | 109% | 82.7% | 91.7% | 93.9% |  | 95.6% | 96.1% | 88% | 58.8 |
